# Hits are enriched below; roughly 4.9% of the tested compounds scored in any of these assays.
# MPTP block – mitochondrial permeability transition pore inhibitors, primary screen, biochemical, isolated mouse mitochondria, absorbance; Ca2+ swelling absorbance, 30 min; inhibition, % at 10 µM; 360,000 tested, 1.4% active;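 active means inhibition of 50% or more, scaled per plate between neutral and stimulator controls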;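 further: 0% = DMSO wells given calcium and 100% = 1 mM EGTA wells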
# HSF1 activator – HSF-1 activators, primary screen, NIH3T3-HGL cells, MG132 stress, luminescence, single point; NIH3T3-HGL HSF-1 luciferase reporter, 8 h; 100% = twice DMSO control signal; activation, % at 9 µM; 300,000 tested, 1.7% active; AID 504408, 2011;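 active means mean replicate activation of at least 50% with a set share of replicates each reaching 50%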;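 further: 0% = median of the neutral control wells and 100% = twice that signal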
# Platelet DG rel – inhibitors of platelet dense granule secretion, primary screen, cell-based, MLPCN, human platelets; human platelet-rich plasma, SFLLRN dense granule ATP release, luminescence; inhibition, %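 (compounds screened at 7.5 µM in platelet-rich plasma)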; 300,000 tested, 0.22% active;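 active means mean replicate score, as percent of positive control, at or above 50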
# HSF1 inh – HSF1 inhibitors in luciferase reporter cells, primary screen, cell-based, NIH3T3, luminescence; 300,000 tested, 0.77% active; AID 2098, 2009; NIH3T3-HGL HSE-luciferase, MG132-induced, luminescence 8 h; active compounds read low; activity change, negative = inhibition, % at 7.5 µM (by protocol);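 active means more than half of replicate wells show activity change below -50%, luminescence cut by over half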;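 further: luciferase reports HSF-1 transcriptional activity via heat shock element; 0% = median of DMSO wells and -100% = zero luminescence signal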
# dFosB activator – activators of delta FosB homodimer, primary screen, biochemical, fluorescence polarization, TAMRA-CDK5 oligo, single point. 340,000 tested, 0.99% active. purified delta FosB; percent of positive-control signal above neutral wells. Protein FosB (Mus musculus), P13346. activation, % at 25 µM;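 active means mean activation above about 17%, with every replicate also reaching it, limit read from the data, passing the limit was not always enough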
# Target sequence (P13346 whole entry, looked up): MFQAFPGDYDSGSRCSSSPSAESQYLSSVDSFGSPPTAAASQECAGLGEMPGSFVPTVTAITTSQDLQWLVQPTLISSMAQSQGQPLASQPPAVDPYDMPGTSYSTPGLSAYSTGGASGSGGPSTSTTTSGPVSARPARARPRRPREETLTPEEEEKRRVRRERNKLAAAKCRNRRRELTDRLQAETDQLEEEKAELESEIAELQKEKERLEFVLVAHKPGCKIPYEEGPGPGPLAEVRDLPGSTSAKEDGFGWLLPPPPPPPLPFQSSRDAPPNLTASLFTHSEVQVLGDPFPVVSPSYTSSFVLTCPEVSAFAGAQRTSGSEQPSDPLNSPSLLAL
# HSP90 refold inh – HSP90 inhibitors, primary screen, cell lysate, luminescence; inhibition, % at 5.6 µM; 290,000 tested, 0.91% active; Rabbit reticulocyte lysate, luciferase refolding luminescence, 3 h;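 active means inhibition above the screen-wide mean plus 3 SD, computed separately per campaign, cut at about 16% in these data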;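 further: 0% = DMSO wells and 100% = 60 µM geldanamycin wells; inhibitors lower the luminescence because luciferase stays unfolded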
# Active calls of the source: *; nt = no result given.
SMILES,MPTP block,HSF1 activator,Platelet DG rel,HSF1 inh,dFosB activator,HSP90 refold inh
OCCNc1ncnc2c1ncn2[C@H]1CN(Cc2ccco2)C[C@@H](CO)O1,-2,nt,nt,nt,nt,nt
O=C(CCN1C(=O)/C(=C/c2ccc(F)cc2)SC1=S)NCCCn1ccnc1,2,-69,-4,-59*,-4,3
COC(=O)c1cccc(NC(=O)NC23CC4CC(CC(C4)C2)C3)c1,5,10,-1,8,-3,6
O=C(N/N=C/c1ccco1)C1(O)c2ccccc2-c2ccccc21,2,56*,-8,14,nt,-3
COc1ccc(Cn2c(SC)nc3ccccc32)cc1[N+](=O)[O-],1,-70,7,-61*,5,0
COc1ccc(C(=O)NC(=S)Nc2ccc(N3CCCC3)cc2)cc1,0,4,2,5,-4,3
CCOC(=O)C(=Cc1ccc(-n2cncn2)cc1)C(=O)OCC,0,127*,-3,98,-9,-1
CCc1cccc(C)c1NC(=O)CCN1C(=O)NC(C)(C)C1=O,-2,nt,nt,nt,-4,nt
Cc1ccc(/C=N\NC(=O)c2ccc3c(c2)OCO3)o1,0,37,-8,8,-3,1
COc1ccc(-c2cc(C(F)F)n3ncc(C(=O)Nc4ccc(C(=O)N5CCOCC5)cc4)c3n2)cc1,0,-1,-3,3,-22,1
O=c1c2ccccc2[nH]c(=S)n1CCC1=CCCCC1,0,73*,-7,36,1,0
COC(=O)[C@H](Cc1ccccc1)NC(=O)CC[C@H]1O[C@@H](n2ccc(=O)[nH]c2=O)[C@H](O)[C@@H]1O,-2,nt,nt,nt,nt,nt
Cc1cc(NC(=O)CN2C(=O)NC(C)(c3ccccc3)C2=O)no1 (stereo not given),-1,0,-4,-7,1,8
Nn1cnnc1N/N=C/c1ccc(F)cc1,-1,55*,1,37,-3,-4
O=C(c1ccco1)N1N=C(c2cccs2)CC1c1ccco1 (stereo not given),1,64*,-4,29,-6,4
CCC(=O)Nc1ccc2c(c1)OCCO2,-3,-14,0,-11,-7,2
CN1CCN(C(=O)C2=NOC3(C2)C(=O)Nc2ccccc23)CC1 (stereo not given),-1,nt,nt,nt,nt,nt
Clc1ccccc1CSc1nnc(-c2ccccn2)n1Cc1ccco1,3,120*,-1,96,-12,4
CCCC(=O)Nc1cc(-c2nn(C)c(=O)c3ccccc23)ccc1OC,13,60*,-1,26,-13,0
O=C(N/N=C/c1cccn1-c1ccc(O)cc1)c1cccc2ccccc12,0,-15,-4,5,22*,4
CCOC(=O)c1c(NC(=O)Cn2cnc([N+](=O)[O-])n2)sc2c1CCCC2,0,10,7,3,-5,-6
CCC(C(=O)NC(C)(C)C)N(Cc1ccc(F)cc1)C(=O)c1snc(C(N)=O)c1N (stereo not given),1,-77,-3,-67*,-6,0
Cc1ncoc1C(=O)Nc1ccc(Oc2ccccc2)cc1,1,52*,2,28,-1,-1
CC1CN(C(=O)Nc2ccc3c(c2)OCCO3)CC(C)O1 (stereo not given),-1,-64,1,-58*,0,-4
COc1ccc(NC(=O)C(NC(=O)c2ccc(=O)[nH]c2)c2ccc(C)cc2)cc1 (stereo not given),0,-8,2,-6,-2,-6
SMILES,MPTP block,HSF1 activator,Platelet DG rel,HSF1 inh,dFosB activator,HSP90 refold inh
O=C(N/N=C/c1cccnc1)c1ccccc1Cl,0,1,-2,-9,-5,1
Cc1cc(SCC(=O)N/N=C/c2ccc(O)c(O)c2)c(C)cc1Br,7,63*,-1,41,-9,-3
COc1ccc(Cn2c(CCC(=O)O)nc3cccnc32)cc1,-1,17,-3,-1,0,-1
CCOc1ccc(C(=O)Nc2ccc3c(c2)C(=O)NC3=O)cc1,0,5,-5,-4,59*,3
CCCS(=O)(=O)NC(=O)C1(C)CCCN(C(=O)COCc2ccccc2)C1 (stereo not given),-1,nt,nt,nt,nt,nt
CCOc1ccc(NC(=S)NCc2ccc3c(c2)OCO3)cc1,1,3,18,-2,1,-1
CCOC(=O)N1CCN(Cc2cc(=O)oc3cc4c(cc23)CCC4)CC1,0,-8,78*,-6,5,4
O=C(O)CSc1c(-c2ccccc2)[nH]c2ccccc12,0,70*,4,34,1,-3
Cc1cccc(-n2ncc3c(N(C)C4CCCCC4)ncnc32)c1,-1,-92,21,-91*,-9,nt
COc1ccc(Cl)cc1S(=O)(=O)N1CCC(C(=O)NCCc2ccccc2)CC1,0,-84,5,-79*,-4,-3
Cc1csc(NC(=O)CCCC(=O)c2ccccc2)n1,0,-4,4,0,-6,4
Cc1ccc(O)c(-c2cc(-c3ccccc3[N+](=O)[O-])[nH]n2)c1,5,59*,21,42,-3,-4
O=C(NCCN1CCN(C(=O)c2ccc([N+](=O)[O-])cc2)CC1)C(=O)Nc1ccc(F)cc1,-2,5,-2,9,-4,-1
Cc1cc(N2O[C@]34C=C[C@]25C[C@@H](O)CC[C@]5(C)C3CC[C@]2(C)[C@@H]([C@H](C)/C=C/[C@H](C)C(C)C)CC[C@H]24)no1 (stereo not given in full),0,nt,nt,nt,-2,nt
CCOC(=O)N(C)C[C@H]1OCc2cnnn2CCCC(=O)N([C@@H](C)CO)C[C@H]1C,-1,nt,nt,nt,nt,nt
CC[C@@]12C(=O)N(c3ccc(C)cc3)C(=O)N1[C@H](c1cccc(C)c1)[C@@H]1C(=O)N(Cc3ccccc3)C(=O)[C@@H]12,0,5,-3,3,2,nt
CCN(CC)CCN(C(=O)c1ccc2ccccc2c1)c1nc2cc3c(cc2s1)OCO3,2,-2,-11,1,53*,3
COc1ccc(-c2csc(Nc3ccc(Oc4ccccc4)cc3)n2)cc1,5,nt,nt,nt,nt,nt
COC(=O)c1ccc(Cn2cc(/C=C\[N+](=O)[O-])c3ccccc32)o1,0,-12,0,-3,-5,-4
Cc1ccc2[nH]c3c(c2c1)CN(C(=O)CN1CCCCC1)CC3,nt,-3,-4,-3,nt,-2
O=C(COc1ccccc1)NNc1nc2c(F)cc(F)cc2s1,-1,7,6,7,7,6
